# Test results reported in the antibiotic and cytotoxicity screens of Wong et al. (2023).
# Among all 39,000 compounds or so, about 3,300 (8.5%) were called active. What follows is part of a selection rich in actives, with near analogues and random picks from the rest.
# Test system: HepG2
# Test: cytotoxicity call (relative viability < 0.9)
# Conditions: 10 µM
row,Structure (SMILES),cytotoxicity call
1,CC(=O)c1cccc(C(F)(F)F)c1,inactive
2,C[C@@H]1CCCCO[C@@H](CN(C)C(=O)c2ccccc2)[C@H](C)CN([C@H](C)CO)C(=O)c2cc(NC(=O)c3ccccc3)ccc2O1,inactive
3,COc1ccc(CN(C)C[C@H]2Oc3ccc(NC(=O)Cn4cnnn4)cc3CC(=O)N([C@H](C)CO)C[C@@H]2C)cc1,inactive
4,C[C@@H]1CCCCO[C@@H](CN(C)S(=O)(=O)c2ccc(Cl)cc2)[C@@H](C)CN([C@@H](C)CO)C(=O)c2cc(NC(=O)C3CCCCC3)ccc2O1,inactive
5,COc1ccc(CN(C)C[C@H]2OCCCC[C@H](C)Oc3ccc(NC(=O)Nc4ccccc4)cc3C(=O)N([C@H](C)CO)C[C@H]2C)cc1,inactive
6,[N-]=[N+]=Nc1ccccc1[C@@H]1OC(c2ccc(OCCCO)cc2)=N[C@]1(CCS(=O)(=O)c1ccccc1)C(=O)NC[C@@H](O)CO,inactive
7,C[C@@H]1CN([C@H](C)CO)C(=O)Cc2cc(NC(=O)Nc3ccc(F)cc3)ccc2O[C@H]1CN(C)Cc1ccc(-c2ccccc2)cc1,active
8,C[C@H](CO)N1C[C@H](C)[C@@H](CN(C)C(=O)Nc2ccccc2)OCCCC[C@H](C)Oc2ccc(NS(=O)(=O)c3ccc(F)cc3)cc2C1=O,inactive
9,Cn1c(=O)c2c(nc(N(CCO)CCO)n2Cc2ccc(F)cc2)n(C)c1=O,inactive
10,C[C@H]1CN([C@@H](C)CO)C(=O)Cc2cc(NS(=O)(=O)c3ccccc3)ccc2O[C@H]1CN(C)Cc1ccc(-c2ccccc2)cc1,active
11,O=C(Nc1ccno1)N1CCOCC1,inactive
12,CN(C)CCCNC(=O)C[C@@H]1CC[C@@H]2[C@@H](COc3ccc(NC(=O)c4ccccc4F)cc3C(=O)N2C)O1,inactive
13,C[C@H](CO)N1C[C@H](C)[C@H](CN(C)S(=O)(=O)c2ccc(F)cc2)OCCCC[C@H](C)Oc2ccc(NC(=O)C3CCCCC3)cc2C1=O,inactive
14,C[C@H](CO)N1C[C@H](C)[C@@H](CN(C)Cc2cccc(C(F)(F)F)c2)OCc2ccccc2-c2ccccc2C1=O,inactive
15,C[C@H]1CCCCO[C@H](CN(C)C(=O)C2CCCCC2)[C@@H](C)CN([C@@H](C)CO)C(=O)c2cc(NC(=O)c3ccncc3)ccc2O1,inactive
16,C[C@@H]1CCCCO[C@@H](CN(C)S(=O)(=O)c2ccc(Cl)cc2)[C@H](C)CN([C@H](C)CO)C(=O)c2cc(NS(=O)(=O)c3ccc(F)cc3)ccc2O1,inactive

row,Structure (SMILES),cytotoxicity call
1,C[C@@H]1CN([C@@H](C)CO)C(=O)c2cccc(NC(=O)C3CCCCC3)c2O[C@H]1CN(C)Cc1ccc(-c2ccccc2)cc1,inactive
2,C[C@H]1CN([C@@H](C)CO)S(=O)(=O)c2ccc(C#Cc3ccncc3)cc2O[C@@H]1CN(C)C(=O)C1CCCCC1,active
3,C[C@@H]1CN([C@@H](C)CO)C(=O)c2cc(NS(=O)(=O)c3ccc(Cl)cc3)ccc2O[C@@H](C)CCCCO[C@H]1CN(C)C(=O)C1CCCCC1,inactive
4,C[C@H]1CN([C@@H](C)CO)C(=O)c2cccc(NC(=O)Nc3ccc(C(F)(F)F)cc3)c2O[C@H]1CN(C)Cc1ccc(C(=O)Nc2ccccc2N)cc1,inactive
5,C[C@@H]1CN([C@H](C)CO)C(=O)c2cc(NS(=O)(=O)c3ccc(Cl)cc3)ccc2O[C@@H](C)CCCCO[C@@H]1CN(C)S(=O)(=O)c1ccccc1,inactive
6,COc1cccc(S(=O)(=O)N[C@@H]2CC[C@H](CCn3cc(-c4ccccc4OC)nn3)O[C@@H]2CO)c1,inactive
7,C[C@@H]1CN([C@@H](C)CO)C(=O)c2cc(NC(=O)Nc3ccccc3)ccc2O[C@@H](C)CCCCO[C@H]1CN(C)C(=O)Cc1ccccc1,inactive
8,O=S1(=O)C[C@H](NCc2cccnc2)[C@@H](O)C1,inactive
9,O=C1NCCC[C@@H]1C(=O)N1CCCCC1,inactive
10,CC(C)NC(=O)Nc1ccc2c(c1)C(=O)N([C@@H](C)CO)C[C@@H](C)[C@H](CN(C)Cc1ccc(C(F)(F)F)cc1)OCCCC[C@H](C)O2,inactive
11,O=C1OCC=C[C@H]2O[C@@]34C=CCN(c5ccc6ccccc6c5)C(=O)[C@H]3N(CCCCCO)C(=O)[C@@H]4[C@@H]12,inactive
12,O=C(O)c1c(Br)c(Br)c(Br)c(Br)c1-c1c2ccc(=O)cc-2oc2cc(O)ccc12,inactive
13,COc1ccc(C(=O)Nc2ccc3c(c2)C(=O)N(C)[C@@H]2CC[C@H](CC(=O)NCC4CC4)O[C@H]2CO3)cc1,active
14,COc1ccc(S(=O)(=O)N(C)C[C@@H]2Oc3c(NS(=O)(=O)c4cn(C)cn4)cccc3C(=O)N([C@H](C)CO)C[C@H]2C)cc1,inactive
15,C=CC(=O)N1CC[C@@H](Oc2nc(Nc3ccc(N4CCC(N5CCN(C)CC5)CC4)cc3)c(C(N)=O)nc2CC)C1,active
